Some test systems named below: NCI-H23 lung; NCI-H226 lung; NCI-H322M lung; HOP-62 NSCLC; NCI-H460 lung; NCI-H522 lung; A549/ATCC NSCLC; 786-0 renal; COLO 205 colon; DU-145 prostate; K-562 leukemia; MALME-3M melanoma; MDA-MB-231 breast; RXF 393 renal; SF-268 CNS; SF-295 CNS; SF-539 CNS; UACC-257 melanoma; M14 melanoma; HCT-15 colon.
What all share (experiment): NCI-60 one-dose screen, 48 h (100 = growth as untreated, 0 = no growth, -100 = all killed)
Holding throughout (details): 10 µM unless noted

The values that follow come from PubChem BioAssay (NCI).

The panel holds about 83,000 compounds, 20% with a hit somewhere; the sample as a whole holds those more often.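 Cells were grown in 96-well plates and exposed to the test compound at a single concentration for 48 hours; results are reported as percent growth, with values below 10 considered active.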 Values without a mark were called inactive. Activity calls are given as the source filed them.

Take `O=C(Nc1ccc(Cl)cc1)c1cc2c(cc1O)[nH]c1ccccc12`: the growth in the experiment on NCI-H23 lung was -22.5% (active); in the experiment on NCI-H226 lung it was 35.9%; in the experiment on NCI-H322M lung, 26.9%; in the experiment on HOP-62 NSCLC, -2.15% (active); in the experiment on NCI-H460 lung, 12.5%; in the experiment with NCI-H522 lung it was -14.4% (active). In addition, the growth in the experiment on A549/ATCC NSCLC is 30%; in the experiment with 786-0 renal, 6.54% (active); with COLO 205 colon it was 87.3%; in the experiment with DU-145 prostate it was 28.4%; in the experiment with K-562 leukemia, 10.9%; in the experiment on MALME-3M melanoma, 23.1%. Moreover, the growth in the experiment with MDA-MB-231 breast was 36.1%; in the experiment with RXF 393 renal, 1.97% (active); with SF-268 CNS, 34.4%; with SF-295 CNS, -43% (active); with SF-539 CNS it was 12.4%; in the experiment on UACC-257 melanoma, -21.1% (active). Besides, the growth in the experiment on M14 melanoma was 31%; in the experiment with HCT-15 colon it was 32%.

For the compound `COc1cc(C2CC(c3ccc(C)cc3)=NN2C(C)=O)ccc1Oc1ccnc2cc(Cl)ccc12` (stereo not given), the growth with NCI-H23 lung was 59.9%; with NCI-H226 lung, 45.4%; in the experiment with NCI-H322M lung, 79.9%; in the experiment with HOP-62 NSCLC, 16.4%; with NCI-H460 lung, 32.3%; with NCI-H522 lung, 41.4%. The growth in the experiment on A549/ATCC NSCLC is 68.7%; with 786-0 renal, 21.9%; with COLO 205 colon it was 99.2%; with DU-145 prostate it was 74.8%; in the experiment with K-562 leukemia, 93.3%; in the experiment on MALME-3M melanoma it was 94.7%. Moreover, the growth in the experiment on MDA-MB-231 breast was 35.7%; with RXF 393 renal, 26.7%; in the experiment on SF-268 CNS it was 41.9%; with SF-295 CNS, 14.9%; in the experiment with SF-539 CNS, 23.1%; with UACC-257 melanoma it was 102%. Besides, the values for the growth with M14 melanoma and with HCT-15 colon were 106% and 90.7%, respectively.

Take `Nc1nc(SCC2(CCl)COC2)c2[nH]cnc2n1`: the growth in the experiment on NCI-H23 lung was 97.1%; with NCI-H226 lung it was 100%; in the experiment on NCI-H322M lung, 102%; in the experiment on HOP-62 NSCLC it was 89.7%; in the experiment on NCI-H460 lung, 107%; in the experiment on NCI-H522 lung, 80.2%. Further, the growth was 97.8% in the experiment with A549/ATCC NSCLC; 99.4% with 786-0 renal; 106% with COLO 205 colon; 116% in the experiment on DU-145 prostate; 90.6% in the experiment with K-562 leukemia; 88.8% with MALME-3M melanoma. Besides, the growth in the experiment with MDA-MB-231 breast was 104%; in the experiment on RXF 393 renal, 113%; in the experiment on SF-268 CNS, 98.5%; in the experiment with SF-295 CNS, 110%; with SF-539 CNS, 99.6%; with UACC-257 melanoma, 99.1%. For the same compound, the growth with M14 melanoma is 97%; in the experiment on HCT-15 colon, 99.6%.

For the compound `Cc1cc(NC(=O)Nc2cccc3ccccc23)no1`, the growth was 92.9% in the experiment with NCI-H23 lung; 108% with NCI-H226 lung; 105% with NCI-H322M lung; 103% in the experiment with HOP-62 NSCLC; 101% in the experiment on NCI-H460 lung; 91% with NCI-H522 lung. For the same compound, the growth with A549/ATCC NSCLC was 96.9%; in the experiment on 786-0 renal, 96.4%; in the experiment with COLO 205 colon, 154%; in the experiment on DU-145 prostate, 118%; in the experiment on K-562 leukemia it was 92.4%; in the experiment on MALME-3M melanoma, 101%. Moreover, the growth is 112% with MDA-MB-231 breast; 99.6% in the experiment with RXF 393 renal; 108% with SF-268 CNS; 103% in the experiment on SF-295 CNS; 97.2% with SF-539 CNS; 105% in the experiment on UACC-257 melanoma. Further, the growth in the experiment with M14 melanoma is 107%; in the experiment with HCT-15 colon, 95.2%.

As for `COc1cc([C@@H]2c3cc4c(cc3C(O[C@@H]3O[C@@H]5CO[C@@H](c6cccs6)OC5[C@H](O)[C@H]3O)C3COC(=O)[C@@H]32)OCO4)cc(OC)c1O` (stereo not given in full), the growth with NCI-H23 lung is -32.5% (active); with NCI-H226 lung, -53.9% (active); in the experiment on NCI-H322M lung it was 7.81% (active); with HOP-62 NSCLC, -39.8% (active); in the experiment with NCI-H460 lung it was -36.7% (active); with NCI-H522 lung, -53.7% (active). Moreover, the growth in the experiment with A549/ATCC NSCLC was -48.3% (active); in the experiment on 786-0 renal it was -40.6% (active); in the experiment with COLO 205 colon, -23.8% (active); with DU-145 prostate, -33.4% (active); in the experiment with K-562 leukemia, 4.5% (active); with MALME-3M melanoma, -28.7% (active). The growth in the experiment with MDA-MB-231 breast is -18.8% (active); in the experiment with RXF 393 renal it was -72.3% (active); in the experiment on SF-268 CNS, -17.1% (active); in the experiment on SF-295 CNS, -19.9% (active); in the experiment with SF-539 CNS, -35.5% (active); in the experiment with UACC-257 melanoma, -19.7% (active). The growth was -43.2% (active) in the experiment on M14 melanoma and 5.54% (active) with HCT-15 colon.

With `COc1ccc(-c2nn(-c3ccccc3)cc2/C=C2\SC(=S)N(CCc3ccc(O)cc3)C2=O)cc1`, the growth with NCI-H23 lung is 89.2%; in the experiment on NCI-H226 lung, 86.7%; in the experiment with NCI-H322M lung, 88.6%; with HOP-62 NSCLC it was 97.1%; in the experiment with NCI-H460 lung, 81.7%; in the experiment on NCI-H522 lung, 64.7%. For the same compound, the growth is 81.2% with A549/ATCC NSCLC; 93.7% in the experiment with 786-0 renal; 108% in the experiment on COLO 205 colon; 93.3% in the experiment with DU-145 prostate; 66% in the experiment with K-562 leukemia; 85.1% with MALME-3M melanoma. Also, the growth in the experiment on MDA-MB-231 breast is 75.4%; with RXF 393 renal, 92.5%; in the experiment with SF-268 CNS, 81.4%; in the experiment on SF-295 CNS, 80.2%; in the experiment with SF-539 CNS it was 87.2%; with UACC-257 melanoma, 93.7%. Further, the growth with M14 melanoma is 91.3%; with HCT-15 colon it was 77.7%.

Turning to `COc1ccc(Cn2c(NCCCN(C)C)nc(=O)n(Cc3ccc(F)cc3)c2=O)cc1`, the growth was 103% with NCI-H23 lung; 90.7% with NCI-H226 lung; 83% in the experiment on NCI-H322M lung; 93.5% in the experiment on HOP-62 NSCLC; 108% in the experiment on NCI-H460 lung; 95% with NCI-H522 lung. Also, the growth in the experiment on A549/ATCC NSCLC is 110%; with 786-0 renal, 89.3%; in the experiment with COLO 205 colon, 94.8%; in the experiment on DU-145 prostate, 99.4%; with K-562 leukemia it was 87.9%; in the experiment on MALME-3M melanoma, 87.9%. Further, the growth in the experiment with MDA-MB-231 breast was 81.4%; in the experiment on RXF 393 renal, 83.7%; in the experiment on SF-268 CNS it was 83.7%; in the experiment with SF-295 CNS it was 96.2%; in the experiment with SF-539 CNS, 108%; in the experiment on UACC-257 melanoma, 92.4%. Moreover, the growth in the experiment on M14 melanoma is 97.9%; in the experiment with HCT-15 colon, 107%.

As for `O=C(CN1CCCCC1)Sc1nnc2sc3ccccc3n12`, the growth was 93.1% with NCI-H23 lung; 84.9% with NCI-H226 lung; 111% in the experiment on NCI-H322M lung; 89.9% in the experiment with HOP-62 NSCLC; 103% in the experiment on NCI-H460 lung; 99.5% in the experiment on NCI-H522 lung. For the same compound, the growth in the experiment with A549/ATCC NSCLC was 109%; in the experiment on 786-0 renal, 106%; in the experiment on COLO 205 colon, 121%; in the experiment with DU-145 prostate, 112%; in the experiment on K-562 leukemia it was 99.6%; with MALME-3M melanoma, 97.5%. Further, the growth is 97.4% with MDA-MB-231 breast; 108% with RXF 393 renal; 102% in the experiment on SF-268 CNS; 110% in the experiment with SF-295 CNS; 101% in the experiment on SF-539 CNS; 102% in the experiment with UACC-257 melanoma. The growth with M14 melanoma is 98%; in the experiment on HCT-15 colon it was 112%.
